Source: PubChem
TGFb SMAD3 inh – qHTS for Inhibitors of TGF-b; HepG2 CAGA-GFP TGF-b/SMAD3 reporter, GFP fluorescence, 18 h; TGF-beta stimulated, 500 pg/mL final; Potency, µM (doses to about 46.1 µM), inactives show at the highest dose activity, negative = inhibition, actives largely listed as inhibitors; 410,000 tested, 1.2% active; AID 588855, 2011; further: potency means the concentration at half of the fitted maximal effect; on the % scale 0 is the no-effect control and ±100 the full control effect; nearly all actives have a fitted effect of over 65% in size
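HEPG2 CAGA-GFP reporter cells (1000/well, DMEM with 1% FBS) received compounds, then recombinant TGF-beta at 500 pg/mL final for 18 hours at 37 degrees C. Per-cell GFP summed per well was normalised to unstimulated and stimulated DMSO controls before curve fitting.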
IL-1B inflam inh – qHTS for Inhibitors of Inflammasome Signaling: IL-1-beta AlphaLISA Primary Screen; THP-1 LPS/ATP IL-1B secretion, AlphaLISA, 16 h; stronger effect = lower value; activity change, % at 57.5 µM; 360,000 tested, 4.7% active; AID 743279, 2014; in the data active means activity change below about -50%; inconclusive means mostly about -30% to -49%; further: on the % scale 0 is the no-effect control and ±100 the full control effect
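Secreted IL-1B measured by AlphaLISA bead assay after 16 h compound exposure of THP-1 cells; compounds (final up to 57.5 uM) added 1 h before LPS (250 ng/mL) and ATP (1.25 mM) stimulation; lower signal means less secretion.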
HepG2 viability – qHTS for Inhibitors of TGF-b: Cytotox Counterscreen | 410,000 tested, 0.76% active | HepG2 CAGA-GFP viability, ATP luminescence, 18 h | Potency, µM (highest dose often 46.1 µM), without a hit: at the highest dose activity change, negative = cytotoxicity, actives largely listed as cytotoxic; further: potency means the concentration at half of the fitted maximal effect
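HepG2 CAGA-GFP cells (1000/well, DMEM with 1% FBS) received compound, then TGF-beta at 500 pg/mL final, and were incubated 18 hours at 37 degrees C. Viability was read by CellTiter-Glo luminescence. Media-only wells were set as complete cell-killing and DMSO as no toxicity.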
TDP1 inh – qHTS Assay for Inhibitors of Tyrosyl-DNA Phosphodiesterase (TDP1). Tyrosyl-DNA phosphodiesterase 1 (Homo sapiens), Q9NUW8. recombinant TDP1, AlphaScreen DNA substrate cleavage. Potency, µM (highest dose often 130 µM), without a hit: at the top dose activity change, negative = inhibition, actives largely listed as inhibitors. 350,000 tested, 0.28% active; further: potency means the concentration at half of the fitted maximal effect; on the % scale 0 is the no-effect control and ±100 the full control effect; nearly all actives have a fitted effect of over 40% in size
Target sequence (Q9NUW8 whole entry, looked up): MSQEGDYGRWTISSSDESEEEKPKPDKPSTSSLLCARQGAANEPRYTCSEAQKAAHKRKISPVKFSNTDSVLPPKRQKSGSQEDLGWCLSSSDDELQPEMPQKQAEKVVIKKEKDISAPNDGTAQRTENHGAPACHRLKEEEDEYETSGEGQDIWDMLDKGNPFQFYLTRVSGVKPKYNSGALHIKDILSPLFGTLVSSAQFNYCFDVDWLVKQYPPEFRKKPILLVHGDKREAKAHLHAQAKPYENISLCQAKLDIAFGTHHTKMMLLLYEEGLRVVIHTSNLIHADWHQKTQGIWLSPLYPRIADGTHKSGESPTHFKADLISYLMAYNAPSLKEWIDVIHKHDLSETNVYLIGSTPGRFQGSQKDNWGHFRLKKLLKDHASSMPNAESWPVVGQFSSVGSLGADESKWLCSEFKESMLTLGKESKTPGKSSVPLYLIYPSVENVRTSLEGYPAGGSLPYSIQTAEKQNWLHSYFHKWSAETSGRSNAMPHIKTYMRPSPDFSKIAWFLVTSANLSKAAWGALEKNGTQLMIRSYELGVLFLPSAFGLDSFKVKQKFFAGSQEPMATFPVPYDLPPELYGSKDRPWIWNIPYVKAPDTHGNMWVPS
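Recombinant E. coli-expressed Tdp1 (1 nM) preincubated with compound 15 min at RT, then 5'-biotin/3'-phosphotyrosine-FITC DNA substrate (15 nM) added for 5 min. AlphaScreen beads (10 ug/ml) added, 10 min RT; tyrosine-FITC cleavage read as signal loss.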
DT40 TDP1 no CPT – qHTS for Inhibitors of human tyrosyl-DNA phosphodiesterase 1 (TDP1): qHTS in cells in absence of CPT | Potency, µM (titrated, usually from 46.2 µM), for inactives: at the top dose activity change, negative = growth inhibition, hits mostly inhibitors | 420,000 tested, 15% active | DT40 Tdp1-/- hTDP1 cells, no CPT, ATP luminescence, 48 h; further: potency means the concentration at half of the fitted maximal effect; on the % scale 0 is the no-effect control and ±100 the full control effect; nearly all actives have a fitted effect of over 55% in size
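Chicken DT40 Tdp1-/- cells stably complemented with human TDP1 were seeded at 400 cells/well with DMSO in place of 20 nM camptothecin. After compound pinning, cells grew at least 48 hr at 37 °C; viability read by CellTiter-Glo luminescence.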
DT40 TDP1 CPT – qHTS for Inhibitors of human tyrosyl-DNA phosphodiesterase 1 (TDP1): qHTS in cells in presence of CPT | 420,000 tested, 12% active | chicken DT40 Tdp1-/-;hTDP1 cells + 20 nM CPT, ATP luminescence, 48 h | AID 686979, 2013 | Potency, µM (top dose mostly 46.2 µM), for the others: at the top dose activity change, negative = growth inhibition, actives largely listed as inhibitors; further: potency means the concentration at half of the fitted maximal effect; on the % scale 0 is the no-effect control and ±100 the full control effect; nearly all actives have a fitted effect of over 55% in size
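Chicken DT40 Tdp1-/- cells complemented with human TDP1, 400 cells/well, exposed to compounds plus 20 nM camptothecin for at least 48 h at 37 C; viability read as ATP content by CellTiter-Glo luminescence.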
* marks the source's active call; other numbers are inactive results; i = inactive; ? = inconclusive; · = not tested or not shown; ! = a repeat was not active; [ ] = dose if it differs, or a comment. Compounds with a hit are over-represented: about 18% of the library has one in this group of screens. Unless noted, the call rests on the fitted dose curve; in most records, active means well fitted curve in the direction sought with a large enough effect; inconclusive means small, poorly fitted or top-dose-only effect, or another doubt; inactive means no such curve, though single readings can be large; an effect the other way counts as inactive or inconclusive.

SMILES	TGFb SMAD3 inh	IL-1B inflam inh	HepG2 viability	TDP1 inh	DT40 TDP1 no CPT	DT40 TDP1 CPT
CCC(=O)N1CCc2cc(Br)cc(S(=O)(=O)N3CCN(c4ccccc4OC)CC3)c21	2%	·	4%	0%	23µM*	?
Cc1ccc(C(=O)CSc2nc(-c3ccccc3)nc3c2CCCC3)cc1	0%	·	-15%	·	-13%	-3%
CCCN1CNc2c(c(=O)[nH]c(=S)n2CCc2cccs2)C1	·	·	·	-2%	-13%	-26%
CCOC(=O)CSc1ccc(-c2nc3ccccc3[nH]2)cn1	-26%	-82*	-30%	2%	?	?
Cc1ccc2nc(NC(=O)CCn3c(=O)sc4ccccc43)sc2c1	-20%	27	-40%	2%	?	18µM*
CCc1ccc(CNC(=O)c2cnc(N3CCCCC3)c3ccccc23)cc1	?	·	-23%	-4%	26µM*	23µM*
O=C(O)c1cccc2cccnc12	10%	0	4%	4%	-14%	2%
CCOc1ccccc1NC(=O)CSc1nnc(N)s1	1%	·	2%	·	-8%	-23%
COc1ccc(-c2noc(CCC(=O)Nc3cccc(C(=O)NC4CC4)c3)n2)cc1OC	-3%	-53*	-18%	·	?	?
Cc1ccc(Cl)cc1NC(=O)Cn1c(=O)n(CCC(=O)N2CCc3ccccc3C2)c(=O)c2ccccc21	6%	·	-3%	-1%	?	?
CCc1cccc(C)c1NC(=O)CCCn1c(=O)c2cccn2c2cccnc21	24%	-8	6%	-7%	?	23µM*!
COc1ccc(CN2CCNC(=O)C2CC(=O)NCc2cn3ccc(C)cc3n2)c(OC)c1 (configuration not stated)	0%	-17	-6%	5%	-11%	3%
COc1ccc(Cl)cc1NC(=O)c1nn(-c2ccc(C)cc2)c(=O)n(C)c1=O	4%	·	5%	-2%	-18%	16µM*
COc1ccc2[nH]cc(CCNc3ncnc4ccc(-c5cccnc5)cc34)c2c1	·	·	·	·	23µM*	15µM*
O=C1CCCCCN1C(=O)c1ccccc1	0%	9	14%	·	-8%	-9%
O=C(Nc1ccc(F)cc1F)NC1CCCCCCC1	0%	-12	-18%	2%	1%	?
COCCCNC(=O)c1c(N)n(-c2ccc3c(c2)OCO3)c2nc3ccccc3nc12	6%	-24	-34%	0%	?	?
O=C(NNC(=O)c1cccnc1SCc1cccc([N+](=O)[O-])c1)c1cccnc1	-1%	25	2%	-3%	?	0%
CCCCCn1c(N2CCN(c3cccc(Cl)c3)CC2)nc2c1c(=O)[nH]c(=O)n2C	19%	?	-8%	1%	23µM*	21µM*
CC(C)(C)C(=O)Nc1ccc2nc(SCc3ccccc3)sc2c1	?	·	-30%	1%	21µM*	?
Cc1cc(C)cc(N(C(=O)CNC(=O)c2ccco2)C(C(=O)NC2CCCCC2)c2cccnc2)c1 (configuration not stated)	1%	3	15%	-16%	-23%	-3%
O=C(/C=C/c1ccccc1)NC(=S)Nc1ccccc1	-7%	-61*	-3%	·	?	-21%
CC(C)(C)c1cc(CCC(=O)NNC(=S)NC(=O)c2ccccc2)cc(C(C)(C)C)c1O	-23%	169	-26%	9%	3.7µM*	4.1µM*
COc1ccccc1C(=O)Nc1sc2c(c1C(=O)NCc1ccco1)CCCC2	1%	11	-2%	6%	-20%	?
Cc1cc(C)nc(N2CCC(C(=O)N3CCN(c4cc(Cl)ccc4C)CC3)CC2)n1	?	-15	6%	4%	18µM*	?
SMILES	TGFb SMAD3 inh	IL-1B inflam inh	HepG2 viability	TDP1 inh	DT40 TDP1 no CPT	DT40 TDP1 CPT
CCOc1ccc(NS(=O)(=O)c2cc(C(=O)N3CCCC3)ccc2Cl)cc1	3%	12	0%	2%	-29%	-23%
CCOC(=O)C1CCCN(C(=S)Nc2ccc(S(=O)(=O)N3CCOCC3)cc2)C1 (configuration not stated)	-11%	-7	-3%	1%	16µM*	?
COc1ccc(C2c3c(ncn(Cc4ccco4)c3=N)Oc3ccc4ccccc4c32)cc1 (configuration not stated)	-5%	-77*	3%	-5%	16µM*	?
CNC(=O)COc1ccccc1C(=O)Nc1ccccc1	6%	·	4%	·	8%	28%
Cc1ccnc(Nc2nc(-c3ccc(O)cc3)cs2)c1	-25%	-21	-30%	7%	-27%	1%
CCOc1ccc(N(Cc2cc3cc(C)ccc3[nH]c2=O)S(=O)(=O)c2ccccc2)cc1	18%	i	-3%	3%	?	2%
CCOC(=O)c1cccc(NC(=O)CCc2nc(-c3ccc(C)cc3)no2)c1	?	-14	-5%	4%	23µM*	?
Cc1nc2ccc(S(=O)(=O)N(CC(=O)Nc3ccc(Cl)cc3)Cc3ccccc3)cc2s1	?	·	-28%	2%	15µM*	?
